The term inhibition denotes the drop in the measured response relative to a control, in per cent.

Screen size: about 5,600 compounds; about 390 (7%) showed an effect of 50% or more. For the sample, strong results were picked, then their nearest neighbours and some compounds at random.

In the test the target is T1, Protein deacetylase HDAC6 (Homo sapiens) (UniProt Q9UBN7).
T1 sequence (whole entry): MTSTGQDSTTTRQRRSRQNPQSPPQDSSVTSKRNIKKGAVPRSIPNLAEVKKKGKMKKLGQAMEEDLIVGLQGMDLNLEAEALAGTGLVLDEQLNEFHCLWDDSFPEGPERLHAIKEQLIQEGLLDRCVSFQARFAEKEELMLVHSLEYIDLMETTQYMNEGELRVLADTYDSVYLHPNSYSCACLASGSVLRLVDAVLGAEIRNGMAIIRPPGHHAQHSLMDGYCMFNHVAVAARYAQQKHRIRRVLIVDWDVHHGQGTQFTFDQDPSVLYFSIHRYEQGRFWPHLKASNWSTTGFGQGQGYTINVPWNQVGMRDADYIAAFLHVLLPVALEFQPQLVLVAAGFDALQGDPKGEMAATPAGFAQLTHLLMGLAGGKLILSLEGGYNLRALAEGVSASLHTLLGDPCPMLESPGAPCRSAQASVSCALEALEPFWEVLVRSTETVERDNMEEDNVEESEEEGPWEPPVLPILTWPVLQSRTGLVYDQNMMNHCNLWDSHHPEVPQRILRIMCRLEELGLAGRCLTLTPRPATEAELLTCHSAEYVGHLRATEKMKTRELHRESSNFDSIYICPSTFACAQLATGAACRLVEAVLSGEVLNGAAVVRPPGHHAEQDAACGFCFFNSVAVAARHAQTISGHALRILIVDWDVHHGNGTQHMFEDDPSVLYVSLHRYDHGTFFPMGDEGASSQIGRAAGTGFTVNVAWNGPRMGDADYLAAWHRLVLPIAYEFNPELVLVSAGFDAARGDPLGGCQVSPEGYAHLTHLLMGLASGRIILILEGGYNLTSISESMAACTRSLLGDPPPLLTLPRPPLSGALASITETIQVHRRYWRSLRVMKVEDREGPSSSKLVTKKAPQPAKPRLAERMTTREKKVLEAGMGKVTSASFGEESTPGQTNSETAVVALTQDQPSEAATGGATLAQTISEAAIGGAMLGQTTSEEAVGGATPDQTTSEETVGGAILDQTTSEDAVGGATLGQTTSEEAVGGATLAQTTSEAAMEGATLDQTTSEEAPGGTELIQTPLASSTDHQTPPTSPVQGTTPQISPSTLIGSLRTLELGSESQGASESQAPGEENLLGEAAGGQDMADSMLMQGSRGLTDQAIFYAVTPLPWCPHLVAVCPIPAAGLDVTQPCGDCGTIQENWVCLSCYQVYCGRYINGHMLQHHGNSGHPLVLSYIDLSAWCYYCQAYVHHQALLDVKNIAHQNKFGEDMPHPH
The conditions noted are these: at 10 µM.
For `CN1C(CSCC(F)(F)F)Nc2cc(Cl)c(S(N)(=O)=O)cc2S1(=O)=O` (centres undefined), the inhibition was determined as 11.5%. As for `Cc1c(C(=O)NN2CCOCC2)nn(-c2ccc(Cl)cc2Cl)c1-c1ccc(I)cc1`, the figure is 0.27%; as for `CC1OC1P(=O)(O)O` (centres undefined), -9.26%; as for `COc1cc2nccc(Oc3ccc(NC(=O)Nc4ccc(F)cc4F)c(F)c3)c2cc1OC`, 10.8%.

Take `COc1ccc(C2C(=O)c3ccccc3C2=O)cc1`: the inhibition amounted to 98.2%.

In the case of `CC(C)C[C@@H](C(=O)N[C@@H](Cc1ccc(OCc2ccccc2)cc1)C(=O)NC(C)(C)C)N(C)Cc1ccc(C(C)(C)C)cc1`, the inhibition came out at 10.7%. As for `CCOc1ccc(-n2c(C(C)N(Cc3cccnc3)C(=O)Cc3ccc(F)c(C(F)(F)F)c3)nc3ncccc3c2=O)cc1` (racemic), the figure is -3.08%; as for `O=C(O)Cc1cccc2c(=O)cc(-c3ccccc3)oc12`, 23.3%. For the compound `CN1CCCC(CC2c3ccccc3Sc3ccccc32)C1` (centres undefined), the inhibition worked out at 34.4%. As for `CC(C)C[C@H](NC(=O)[C@@H](COC(C)(C)C)NC(=O)[C@H](Cc1ccc(O)cc1)NC(=O)[C@H](CO)NC(=O)[C@H](Cc1c[nH]c2ccccc12)NC(=O)[C@H](Cc1cnc[nH]1)NC(=O)[C@@H]1CCC(=O)N1)C(=O)N[C@@H](CCCNC(=N)N)C(=O)N1CCC[C@H]1C(=O)NNC(N)=O`, the figure is 7.12%; as for `CC(C)(C)c1cc(NC(=O)Nc2ccc(-c3cn4c(n3)sc3cc(OCCN5CCOCC5)ccc34)cc2)no1`, 1.57%; as for `Cc1cn([C@H]2C=C[C@@H](CO)O2)c(=O)[nH]c1=O`, 102%.

Regarding `COc1ccccc1N1CCN(CCn2c(=O)[nH]c3c([nH]c4ccccc43)c2=O)CC1`, the inhibition is 3.49%. As for `CC1CS(=O)(=O)CCN1/N=C/c1ccc([N+](=O)[O-])o1` (centres undefined), the figure is -9.63%; as for `COC(=O)/C=C/c1cccc(N(Cc2ccc(-c3ccc(N(C)C)cc3)cc2)C(=O)C2CCCCC2)c1`, -3.18%; as for `Oc1ccc(OCc2ccccc2)cc1`, 98.1%.

As for `CCOc1ccc(-c2nc(-c3cccc4c3CCC4NCCO)no2)cc1OCC` (centres undefined), the inhibition is 26.2%. As for `COc1ccc([C@@H]2Sc3ccccc3N(CCN(C)C)C(=O)[C@@H]2OC(C)=O)cc1`, the figure is 10.1%; as for `CCCCCCCCCCCCCCCCCCCCCCCCCCCCO`, 3.55%. As for `Cc1c(-c2ccc(-c3ccccc3F)cc2)nc2ccc(F)cc2c1C(=O)O`, the figure is -9.14%; as for `CC(C)(O)c1coc(S(=O)(=O)NC(=O)Nc2c3c(cc4c2CCC4)CCC3)c1`, -9.36%. As for `Nc1ccc2cc3ccc(N)cc3nc2c1`, the inhibition amounted to 6.02%. In the case of `O=C(c1ccc(F)cc1)C1CCN(CCn2c(=S)[nH]c3ccccc3c2=O)CC1`, the inhibition was determined as 13.2%. As for `C[n+]1cccc(C(=O)[O-])c1`, the figure is 7.12%; as for `CCCn1c(=O)c2nc(C34CC5CC(CC3C5)C4)[nH]c2n(CCC)c1=O`, 2.81%; as for `COc1ccc(CNC(=O)c2sc3nc(C)cc(C)c3c2N)cc1`, 2.68%. As for `Cc1nc2n(c(=O)c1CCN1CCC(c3noc4cc(F)ccc34)CC1)CCCC2O` (centres undefined), the figure is -9.07%; as for `CC(C(=O)O)c1ccc2c(c1)CC(=O)c1ccccc1S2` (centres undefined), -3.14%. As for `C[C@H](N)[C@H](O)c1cccc(O)c1`, the figure is 1.85%.
